# Inconclusive results are not listed. A call without a number means that no potency is given here. The source made the active and inactive calls. Calls follow the shape of the dose curve; as a rule, active = well fitted inhibition curve with a large enough effect; inconclusive = small, poorly fitted or top-dose-only effect; inactive = flat fitted curve, though single readings scatter.
# Test: qHTS to identify inhibitors of the type 1 interferon - major histocompatibility complex class I in skeletal muscle: primary screen against the NCATS Pharmaceutical Collection (AID 1347407);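 also: luminescence of HiBiT knocked into endogenous HLA-B as interferon-induced MHC class I level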
# Details: human skeletal muscle cells, IFN-b-induced MHC-I HiBiT luminescence, 24 h; series mostly up to 45.9 µM
# Method in brief: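 Compounds […] were added to CRISPR-engineered HLA-B-HiBiT C25cl48 human myoblasts with 4.0 ng/ml IFN-beta. After 24 hrs at 37 C, cells were lysed and HiBiT luminescence measured.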
row,SMILES,Potency
1,CNC(=O)NC(O)C(Cl)(Cl)Cl (configuration not stated),inactive
2,CC(C(O)c1ccccc1)N(C)C/C=C/c1ccccc1 (configuration not stated),inactive
3,CC(CC(C(N)=O)(c1ccccc1)c1ccccc1)N(C)C (configuration not stated),inactive
4,O=C(O)CCCCCCNC1c2ccccc2CCc2ccccc21,inactive
5,CC(C)=CCN1CC[C@@]2(C)c3cc(O)ccc3C[C@@H]1[C@@H]2C,inactive
6,C[C@H]1CNCCc2ccc(Cl)cc21,inactive
7,CCCN(CCC)CCc1c[nH]c2ccccc12,inactive
8,CCN(CC)Cc1nccn1-c1ccc([N+](=O)[O-])cc1C(=O)c1ccccc1Cl,inactive
9,O=c1[nH]c2cc(Cl)ccc2n1C1CCNCC1,inactive
10,CCC1(c2ccccc2)CCC(=O)NC1=O (configuration not stated),inactive
11,COP(=S)(OC)Oc1ccc(Sc2ccc(OP(=S)(OC)OC)cc2)cc1,inactive
12,CCC1(CC)C(=O)NC(=O)NC1=O,inactive
13,CN(C)CCc1c[nH]c2ccc(O)cc12,inactive
14,O=C(CCl)c1ccc(Cl)cc1Cl,inactive
15,CN(C)C(=S)SSC(=S)N(C)C,inactive
16,CCO[C@H]1O[C@@H]2OC3(C)CC[C@H]4[C@H](C)CC[C@@H]([C@H]1C)[C@@]24OO3,inactive
17,COc1ccc(CN2CCNCC2)c(OC)c1OC,inactive
18,Cc1ncc2n1-c1ccc(Cl)cc1C(c1ccccc1F)=NC2,inactive
19,CCS(=O)(=O)C(C)(C)S(=O)(=O)CC,inactive
20,CCN(Cc1ccc(Cl)nc1)/C(=C/[N+](=O)[O-])NC,inactive
21,CCNc1nc(Cl)nc(NCC)n1,inactive
22,COc1ccc2c(C(=O)c3ccc(Cl)cc3)c(C)n(CC(=O)O)c2c1,inactive

# — PubChem BioAssay (NCATS)
